Assay [1] in a line: qHTS assay to identify small molecule antagonists of the thyroid receptor (TR) signaling pathway (AID 743065). Note: nearly all actives have a fitted effect of over 55% in size. Note: potency is the fitted concentration of half-maximal effect. The method, boiled down:
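GH3.TRE-Luc rat pituitary cells carrying two TR response elements driving luciferase were plated for 4 h, given compound plus 1 nM T3 (final), and incubated 23.5 h at 37 C. ONE-Glo luminescence measured reporter inhibition; CellTiter-Fluor fluorescence tracked cytotoxicity.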
A general note: In qHTS, concentration-response curves come from the screen itself.

For assay [2], the system named is thyroid hormone receptor (rat, GH3 cells). The experiment in a line: qHTS assay to identify small molecule agonists of the thyroid receptor (TR) signaling pathway (AID 743066; calls by dose curve).
The nature of assay [3]: qHTS assay to identify small molecule antagonists of the estrogen receptor alpha (ER-alpha) signaling pathway - cell viability counter screen (AID 743074; calls by dose curve;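 note: HEK293 cells carrying ER-alpha-UAS-bla reporter stimulated with 17beta-estradiol; nearly all actives have a fitted effect of over 45% in size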).
Assay [4] has as its target Estrogen receptor (Homo sapiens) (UniProt P03372). Nature of the assay: qHTS assay to identify small molecule agonists of the estrogen receptor alpha (ER-alpha) signaling pathway (AID 743075; calls by dose curve;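 note: HEK293 GripTite cells with ER-alpha and UAS-driven beta-lactamase reporter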).
Assay [5] has the same target. Nature of the assay: qHTS assay to identify small molecule agonists of the estrogen receptor alpha (ER-alpha) signaling pathway using the BG1 cell line (AID 743079). Note: nearly all actives have a fitted effect of over 20% in size. Note: potency is the fitted concentration of half-maximal effect.
A short description of assay [6]: qHTS assay to identify small molecule antagonists of the estrogen receptor alpha (ER-alpha) signaling pathway using the BG1 cell line (AID 743080; calls by dose curve;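 note: BG1 cells stimulated with 17beta-estradiol alongside compound; nearly all actives have a fitted effect of over 25% in size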; note: potency is the fitted concentration of half-maximal effect). The method, boiled down:
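Luciferase inhibition measured with ONE-Glo after 30 min at RT in BG1Luc4E2 cells given test compounds and 17beta-estradiol for 21.5 h at 37 C; CellTiter-Fluor viability read in the same wells beforehand.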

The nature of assay [7]: qHTS assay to identify small molecule antagonists of the estrogen receptor alpha (ER-alpha) signaling pathway using the BG1 cell line - cell viability counter screen (AID 743081).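 Note: compound given together with 17beta-estradiol as the ER stimulus; nearly all actives have a fitted effect of over 45% in size.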 Note: potency is the fitted concentration of half-maximal effect.
A further assay addresses Aromatase (Homo sapiens) (UniProt P11511). Nature of the assay: qHTS assay to identify aromatase inhibitors (AID 743083). Note: nearly all actives have a fitted effect of over 55% in size. Note: potency is the fitted concentration of half-maximal effect.
Assay [8] in a line: qHTS assay to identify aromatase inhibitors - cell viability counter screen (AID 743084).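 Note: cells stimulated with testosterone during compound exposure; nearly all actives have a fitted effect of over 55% in size.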
The target of assay [9] is Aryl hydrocarbon receptor (Homo sapiens) (UniProt P35869). The experiment in a line: qHTS assay to identify small molecule that activate the aryl hydrocarbon receptor (AhR) signaling pathway (AID 743085).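 For activation: HG2L7.5c1 human HepG2 liver cells with stably integrated DRE-driven firefly reporter; series mostly up to about 70 µM.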 Note: nearly all actives have a fitted effect of over 15% in size. Note: potency is the fitted concentration of half-maximal effect. Summed up:
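Cell line HG2L7.5c1 (human hepatoma, 20× DRE-luc). Plated, 5 h 37C, compound/DMSO added, 24 h 37C. CellTiter-Fluor 30 min 37C → fluorescence; then ONE-Glo 30 min RT → luminescence.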

Assay [10] is described as follows: qHTS assay to identify small molecule that activate the aryl hydrocarbon receptor (AhR) signaling pathway - cell viability counter screen (AID 743086). Note: nearly all actives have a fitted effect of over 45% in size. Note: potency is the fitted concentration of half-maximal effect. Summed up:
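HepG2-AhR-luc (HG2L7.5c1) cells, 4000/well, were preincubated 5 h at 37C, exposed to compound in qHTS format for 24 hr at 37C, then given CellTiter-Fluor for 30 min; viability was read as fluorescence in the reporter wells.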

The target in assay [11] is Peroxisome proliferator-activated receptor gamma (Homo sapiens) (UniProt P37231). The experiment in a line: qHTS assay to identify small molecule agonists of the peroxisome proliferator-activated receptor gamma (PPARg) signaling pathway (AID 743094; active = well fitted activation curve with a large enough effect in the signal ratio in the repeat runs, not every such curve was filed as active; the % refers to the signal ratio). The method, boiled down:
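Reporter activation was scored by fluorescence of cleaved LiveBLAzer B/G substrate (1 h, room temperature) in PPARg-bla HEK293H cells previously treated 17 h at 37C with DMSO-dissolved compounds.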

For assay [12] the target is unchanged. The experiment in a line: qHTS assay to identify small molecule antagonists of the peroxisome proliferator-activated receptor gamma (PPARg) signaling pathway (AID 743191; calls by dose curve; note: series mostly up to about 63 µM; nearly all actives have a fitted effect of over 30% in size). Summed up: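 GeneBLAzer PPARg UAS-bla HEK293H cells carrying a UAS-driven beta-lactamase reporter were plated at 3000 cells/well, preincubated 5 h at 37C, then given compound for 17 h at 37C; LiveBLAzer B/G FRET substrate was read after 1 h at room temperature.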

Assay [13] is described as follows: qHTS assay to identify small molecule antagonists of the peroxisome proliferator-activated receptor gamma (PPARg) signaling pathway - cell viability counter screen (AID 743194). Note: nearly all actives have a fitted effect of over 55% in size. The method, boiled down:
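PPARg-UAS-bla HEK293H cells were plated, rested 5 h at 37 C, then treated with compounds plus rosiglitazone (50 nM final) for 17 h at 37 C; viability was then read by CellTiter-Glo luminescence after 30 min at room temperature.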

The nature of assay [14]: qHTS assay for small molecule agonists of the antioxidant response element (ARE) signaling pathway (AID 743202; active = well fitted activation curve with a large enough effect in the signal ratio in the repeat runs, not every such curve was filed as active; the % refers to the signal ratio; note: potency is the fitted concentration of half-maximal effect). The method, boiled down: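 Following a 16 h, 37 C exposure of reporter HepG2 cells (ARE-driven beta-lactamase, 2,000 cells/well) to compounds, FRET substrate was applied for 2 h at room temperature and fluorescence intensity recorded.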
Assay [15] in a line: qHTS assay for small molecule activators of the heat shock response signaling pathway (AID 743210; active = well fitted activation curve with a large enough effect in the signal ratio in the repeat runs, with a control signal flat, not every such curve was filed as active; the % refers to the signal ratio; note: series mostly up to about 63 µM). The method, boiled down:
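Heat shock element–beta-lactamase HeLa reporter cells; qHTS with compounds for 5 h at 37 C; detection by FRET substrate fluorescence after 2.5 h at RT.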

A short description of assay [16]: qHTS assay to identify small molecule agonists of the peroxisome proliferator-activated receptor delta (PPARd) signaling pathway - cell viability counter screen (AID 743211). Note: nearly all actives have a fitted effect of over 55% in size. Note: potency is the fitted concentration of half-maximal effect. The method, boiled down:
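HEK293H PPARd-bla, 3000 cells/well; 5 h preincubation 37C/5% CO2; cpd in DMSO, 17 h 37C; B/G FRET substrate 2 h RT; CellTiter-Glo 30 min RT, luminescence.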

Assay [17] in a line: qHTS assay for small molecule agonists of the antioxidant response element (ARE) signaling pathway - cell viability counter screen (AID 743203; calls by dose curve; note: nearly all actives have a fitted effect of over 55% in size; note: potency is the fitted concentration of half-maximal effect). The method, boiled down: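 Viability counter screen: stably transfected ARE-bla HepG2 line, 16 hrs compound exposure at 37C/5% CO2, ATP-based CellTiter-Glo luminescence measured in the reporter wells.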
Assay [18] is described as follows: qHTS assay for small molecule activators of the heat shock response signaling pathway - cell viability counter screen (AID 743209). Note: nearly all actives have a fitted effect of over 50% in size. The method, boiled down:
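Viability of HSE-bla HeLa cells is measured with CellTiter-Glo in the wells already used for the reporter read. Compound exposure lasts 5 h at 37 C, and luminescence is read after 30 min at room temperature.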

Assay [19] deals with Estrogen receptor (Homo sapiens) (UniProt P03372). The experiment in a line: qHTS assay to identify small molecule antagonists of the estrogen receptor alpha (ER-alpha) signaling pathway (AID 743069; active = well fitted curve in the direction sought with a large enough effect in the signal ratio in the repeat runs, not every such curve was filed as active; the % refers to the signal ratio). The method, boiled down: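 A 17beta-estradiol challenge was applied right after compound transfer to ER-alpha-UAS-bla HEK293 cells previously kept in charcoal-stripped serum. Plates stood 18 hr at 37C and 5% CO2; fluorescence was read following 2 hr FRET substrate loading at room temperature.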
Estrogen receptor (Homo sapiens), sequence (P03372 whole entry, looked up): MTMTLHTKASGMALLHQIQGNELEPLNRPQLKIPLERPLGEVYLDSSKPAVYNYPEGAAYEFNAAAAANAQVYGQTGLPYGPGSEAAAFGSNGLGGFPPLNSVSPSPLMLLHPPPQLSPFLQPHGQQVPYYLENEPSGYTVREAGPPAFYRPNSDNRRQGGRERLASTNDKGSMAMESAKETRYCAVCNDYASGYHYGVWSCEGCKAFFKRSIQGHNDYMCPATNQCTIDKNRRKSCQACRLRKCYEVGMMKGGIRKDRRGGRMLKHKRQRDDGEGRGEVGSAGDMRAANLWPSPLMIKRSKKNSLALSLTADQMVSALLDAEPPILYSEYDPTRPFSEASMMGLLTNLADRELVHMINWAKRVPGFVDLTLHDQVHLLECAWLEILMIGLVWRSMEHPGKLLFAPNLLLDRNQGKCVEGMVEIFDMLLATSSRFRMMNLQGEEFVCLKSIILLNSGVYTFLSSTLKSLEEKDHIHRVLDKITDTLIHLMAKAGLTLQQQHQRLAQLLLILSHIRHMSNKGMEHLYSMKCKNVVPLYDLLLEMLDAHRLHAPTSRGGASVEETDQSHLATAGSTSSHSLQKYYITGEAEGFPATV

The results in this text go back to PubChem BioAssay (Tox21).

Where “and” joins values, the source holds several entries; their conditions need not be identical. Identical values can stand only once. Records with an inconclusive call do not appear. A structure can be active in one record and inactive in another. Calls of active or inactive are those of the source. Unless noted, calls come from the whole dose curve; as a rule, active = well fitted curve in the direction sought with a large enough effect in the repeat runs; inconclusive = weak or mixed curves; inactive = no such curve, though single readings can be large; an effect the other way counts as inactive or inconclusive.

Aromatase (Homo sapiens), sequence (P11511 whole entry, looked up): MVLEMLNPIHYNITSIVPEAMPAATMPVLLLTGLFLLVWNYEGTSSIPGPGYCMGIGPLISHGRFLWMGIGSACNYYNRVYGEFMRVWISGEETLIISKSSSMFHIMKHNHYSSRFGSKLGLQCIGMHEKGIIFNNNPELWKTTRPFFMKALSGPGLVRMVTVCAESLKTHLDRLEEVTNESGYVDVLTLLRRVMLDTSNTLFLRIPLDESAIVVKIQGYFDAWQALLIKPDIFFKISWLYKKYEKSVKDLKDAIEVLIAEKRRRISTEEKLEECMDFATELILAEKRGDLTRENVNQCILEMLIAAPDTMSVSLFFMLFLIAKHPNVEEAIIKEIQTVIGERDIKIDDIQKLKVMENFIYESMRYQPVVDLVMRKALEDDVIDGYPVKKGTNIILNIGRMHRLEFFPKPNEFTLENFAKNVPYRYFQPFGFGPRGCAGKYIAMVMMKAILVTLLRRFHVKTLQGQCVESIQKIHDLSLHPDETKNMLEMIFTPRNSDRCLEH
Peroxisome proliferator-activated receptor gamma (Homo sapiens), sequence (P37231 whole entry, looked up): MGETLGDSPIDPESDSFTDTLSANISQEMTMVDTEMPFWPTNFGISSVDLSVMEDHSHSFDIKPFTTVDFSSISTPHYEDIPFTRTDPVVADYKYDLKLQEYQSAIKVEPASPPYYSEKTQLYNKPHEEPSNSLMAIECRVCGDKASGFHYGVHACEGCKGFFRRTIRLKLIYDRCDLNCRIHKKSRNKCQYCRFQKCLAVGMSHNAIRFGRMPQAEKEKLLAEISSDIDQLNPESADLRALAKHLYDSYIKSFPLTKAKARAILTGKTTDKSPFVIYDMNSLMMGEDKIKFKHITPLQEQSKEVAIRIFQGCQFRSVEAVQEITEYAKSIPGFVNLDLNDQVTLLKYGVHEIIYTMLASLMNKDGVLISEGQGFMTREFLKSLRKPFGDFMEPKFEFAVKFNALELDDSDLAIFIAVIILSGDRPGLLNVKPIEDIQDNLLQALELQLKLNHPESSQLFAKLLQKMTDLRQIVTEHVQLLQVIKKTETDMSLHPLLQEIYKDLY
Aryl hydrocarbon receptor (Homo sapiens), sequence (P35869 whole entry, looked up): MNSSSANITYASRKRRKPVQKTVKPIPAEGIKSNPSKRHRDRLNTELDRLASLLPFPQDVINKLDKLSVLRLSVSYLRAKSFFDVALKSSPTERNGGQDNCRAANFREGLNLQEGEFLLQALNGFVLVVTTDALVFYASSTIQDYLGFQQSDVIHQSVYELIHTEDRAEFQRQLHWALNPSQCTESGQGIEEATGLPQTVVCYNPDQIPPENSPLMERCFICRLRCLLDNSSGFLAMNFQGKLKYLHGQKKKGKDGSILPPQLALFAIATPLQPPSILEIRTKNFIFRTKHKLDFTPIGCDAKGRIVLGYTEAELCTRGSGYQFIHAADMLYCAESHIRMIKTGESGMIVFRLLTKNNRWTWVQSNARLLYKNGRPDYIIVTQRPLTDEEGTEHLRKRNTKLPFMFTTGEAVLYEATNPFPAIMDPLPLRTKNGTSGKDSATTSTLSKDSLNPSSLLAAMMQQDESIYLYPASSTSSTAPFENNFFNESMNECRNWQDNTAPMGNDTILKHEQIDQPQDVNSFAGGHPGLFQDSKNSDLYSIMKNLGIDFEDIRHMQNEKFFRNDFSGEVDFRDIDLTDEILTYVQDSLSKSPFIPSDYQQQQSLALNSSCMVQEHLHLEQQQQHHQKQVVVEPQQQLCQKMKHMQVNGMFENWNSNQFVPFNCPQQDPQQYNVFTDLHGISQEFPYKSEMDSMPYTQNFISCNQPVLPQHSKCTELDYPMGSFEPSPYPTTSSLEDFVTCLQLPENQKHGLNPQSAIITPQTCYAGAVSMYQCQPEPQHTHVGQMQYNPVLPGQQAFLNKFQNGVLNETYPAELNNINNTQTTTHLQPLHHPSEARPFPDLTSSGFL

In the case of `Cc1scc2c1N(C(=O)CN1CCN(C)CC1)c1ccccc1NC2=O`, the Potency result in [1], in assay [2], in assay [3], in [4], in [5] and in [6] was “inactive” throughout. Further, the Potency entry (in [7]; in the assay with Aromatase (Homo sapiens); in assay [8]; in [9]; in assay [10]; in assay [11]) was “inactive” each time. Besides, the Potency entry in assay [12], in assay [13], in assay [14], in assay [15] and in assay [16] was “inactive” each time.
For the compound `C=C(C)C1CC=C(C)C(OC(C)=O)C1` (stereo unspecified), the Potency result in [1], in [2], in assay [3], in [4], in assay [5] and in [6] was “inactive” throughout. Moreover, the Potency entry (in assay [7]; with Aromatase (Homo sapiens); in [8]; in [9]; in assay [10]; in assay [11]) was “inactive” in each case. Besides, the Potency entry in [12], in assay [14], in assay [17], in assay [18], in assay [15] and in assay [16] was “inactive” in each case.
Take `Clc1ccc2c(c1)C(N1CCNCC1)=Nc1ccccc1O2`: the Potency is 29.8 µM (active) and 30.6 µM (active) in assay [1]; 11.9 µM (active) in assay [6]; “inactive and 54.5 µM (active)” in assay [7]; “inactive and 17.2 µM (active)” with Aromatase (Homo sapiens); 54.5 µM (active) and inactive in assay [17]; 27.5 µM (active) and 26.6 µM (active) in assay [16]. Moreover, the Potency result in [2], in assay [3], in assay [4], in assay [5], in assay [8] and in assay [9] was “inactive” each time. The Potency result in assay [10], in [11], in assay [12] and in assay [18] was “inactive” each time.
On to `NC(=Nc1ccccc1)Nc1ccccc1`, for which the Potency entry in assay [1], in [2], in [19], in assay [3], in assay [4] and in assay [8] was “inactive” throughout. Further, the Potency result in assay [11], in [12], in [15] and in [16] was “inactive” throughout. Further, the Potency in the assay with Aromatase (Homo sapiens) is 21.1 µM (active); in [9], “inactive and 19.3 µM (active)”; in assay [10], 6.11 µM (active); in assay [14], 13.3 µM (active).
For the compound `CC(C)CCOC(=O)c1ccc(N(C)C)cc1`, the Potency entry in [1], in assay [2], in assay [19], in [3], in assay [4] and in assay [7] was “inactive” throughout. Moreover, the Potency result (with Aromatase (Homo sapiens); in assay [8]; in assay [10]; in [11]; in [14]; in [17]) was “inactive” in each case. Besides, the Potency result in assay [18], in assay [15] and in assay [16] was “inactive” each time. The Potency in [5] was 11.9 µM (active).
On to `COc1nc(C)nc(Cl)c1NC1=NCCN1`, for which the Potency entry in [1], in [2], in [19], in assay [3], in assay [4] and in assay [5] was “inactive” throughout. Moreover, the Potency entry (in assay [6]; in the assay with Aromatase (Homo sapiens); in assay [8]; in assay [10]; in [11]; in [12]) was “inactive” each time. For the same compound, the Potency entry in assay [14], in assay [15] and in assay [16] was “inactive” each time.
As to `CC(=O)N[C@@H](CS)C(=O)O`, the Potency result in [1], in [2], in assay [19], in assay [3], in assay [4] and in assay [5] was “inactive” each time. The Potency result (in [6]; in assay [7]; in the assay with Aromatase (Homo sapiens); in [8]; in [9]; in [10]) was “inactive” in each case. The Potency entry in assay [11], in [12], in assay [13], in [14], in [17] and in assay [18] was “inactive” each time. The Potency result in [15] and in assay [16] was “inactive” each time.
